Most compounds without a hit are left out; they make up all but 19% or so of the library.
DT40 TDP1 CPT = DT40-hTDP1 cell growth loss with CPT; Potency, µM (titrated, usually from 46.2 µM), hits mostly inhibitors; chicken DT40 Tdp1-/-;hTDP1 cells + 20 nM CPT, ATP luminescence, 48 h; 420,000 compounds, 12% hits; AID 686979; note: nearly all actives have a fitted effect of over 55% in size
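Chicken DT40 Tdp1-/- cells complemented with human TDP1, 400 cells/well, exposed to compounds plus 20 nM camptothecin for at least 48 h at 37 C; viability read as ATP content by CellTiter-Glo luminescence.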
MCF10A rerep = DNA re-replication induction in MCF 10a cells; 350,000 compounds, 2.9% hits; AID 624296; Potency, µM (highest dose often 46.1 µM), most hits filed as activators; MCF 10A DNA re-replication, Hoechst nuclear intensity, 48 h; note: nearly all actives have a fitted effect of over 50% in size
IL-1B inflam inh = blocks inflammasome-driven IL-1 beta release. activity change, % at 57.5 µM. THP-1 LPS/ATP IL-1B secretion, AlphaLISA, 16 h; active compounds read low. 360,000 compounds, 4.7% hits; in the data active = activity change below about -50%; inconclusive = mostly about -30% to -49%
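THP-1 cells pretreated 1 hr with compounds (up to 57.5 uM final), then stimulated with LPS (250 ng/mL final) plus ATP (1.25 mM final); secreted IL-1B measured by AlphaLISA after 16 hr, decreased signal indicating inhibition.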
TDP1 cell noCPT = qHTS for Inhibitors of human tyrosyl-DNA phosphodiesterase 1 (TDP1): qHTS in cells in absence of CPT; DT40 Tdp1-/- hTDP1 cells, no CPT, ATP luminescence, 48 h; Potency, µM (highest dose often 46.2 µM), hits mostly inhibitors; 420,000 compounds, 15% hits; note: nearly all actives have a fitted effect of over 55% in size
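Growth of hTDP1-complemented DT40 Tdp1-knockout cells is measured by ATP luminescence after at least 48 hr compound exposure at 37 °C, with DMSO substituting for the 20 nM CPT used in the parallel screen.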
SW480 rereplic = DNA re-replication induction in SW480 cells; SW480 DNA re-replication, Hoechst DNA content imaging, 48 h; Potency, µM (titrated, usually from 46.1 µM), usual class: activators; 340,000 compounds, 1.8% hits; AID 624297; note: nearly all actives have a fitted effect of over 55% in size
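Readout is total intensity of Hoechst-stained nuclei, excited at 405 nm and collected at 500-530 nm. Compound treatment lasted 48 hr at 37 C in 5% CO2 before staining.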
BCR signal inh = inhibitors of chronic active B-cell receptor signaling; ABC-DLBCL IkBa-CBG/CBR reporter, luminescence ratio, 4 h; Potency, µM (titrated, usually from 46.1 µM), actives largely listed as inhibitors; 340,000 compounds, 0.05% hits; active = well fitted inhibition curve with a large enough effect in the signal ratio, with a control signal flat, not every such curve was filed as active; inconclusive = small, poorly fitted or top-dose-only effect, or effect the other way, or a change in a side signal; the % refers to the signal ratio
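Cell line TMD8 (human ABC DLBCL), stably expressing tet-inducible CBG68-IkBa fusion and CBR; IMDM/0.5% FBS; cpd up to 46 uM; dox induction, 4 h, 37C/5% CO2; dual luminescence; green/red ratio; MG132 control.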
A number is an active result; i = inactive; ? = inconclusive; nt = not tested or not shown; [ ] = remark or other dose. Unless noted, calls come from the whole dose curve; as a rule, active = well fitted curve in the direction sought with a large enough effect; inconclusive = small, poorly fitted or top-dose-only effect, or another doubt; inactive = no such curve, though single readings can be large; an effect the other way counts as inactive or inconclusive.

SMILES | DT40 TDP1 CPT | MCF10A rerep | IL-1B inflam inh | TDP1 cell noCPT | SW480 rereplic | BCR signal inh
Cc1nc(N)[nH]c(=O)c1CCCNc1ccc(CCCCC2(CCl)OCCO2)cc1 | 18µM | ? | i | ? | i | nt
Cc1ccc2nc(CN(C)C(=O)[C@H]3O[C@@H](n4ccc(N)nc4=O)[C@H](O)[C@@H]3O)[nH]c2c1 | i | nt | i | i | nt | nt
Cc1ccc(CC(=O)Nc2nncs2)cc1 | i | i | i | i | i | i
Cc1ccc(NC2(c3ccccc3)C(=O)c3ccccc3C2=O)cc1F | i | nt | nt | i | nt | nt
CCCS(=O)(=O)Nc1cc2c(cc1NCc1ccccc1)n(C)c(=O)n2C | 9.2µM | nt | nt | ? | nt | nt
CCCNC(=O)c1cc2cc([N+](=O)[O-])ccc2s1 | i | i | i | i | i | ?
S=C(Nc1ccccc1Oc1ccccc1)Nc1cccc(Cl)c1Cl | i | ? | i | ? | i | i
N/C(=N\N=C\c1ccc(Cl)cc1)N/N=C/c1ccc(Cl)cc1 | ? | ? | nt | i | i | nt
COc1ccc(C(CNC(=O)c2ccc(OC)c(S(=O)(=O)N3CCCC3)c2)N2CCCC2)cc1 (centres undefined) | i | i | i | i | i | i
COc1ccccc1C=CC(=O)C=Cc1ccccc1OC | 4.6µM | 3.3µM | -104 | 3.3µM | 8.2µM | nt
CCCCCCN1C=CC=C/C1=C\C=C(C#N)C#N | i | i | nt | i | i | i
Cc1cccc(Nc2nc(-c3ccccn3)cs2)n1 | 5.17µM | i | i | 6.51µM | ? | ?
CC(C)(C)NCc1cc(Br)ccc1OCc1cccs1 | ? | i | -59 | ? | i | i
Cc1ccccc1N/C(=C(/C(Cl)=C(Cl)Cl)[N+](=O)[O-])n1nnc2ccccc21 | 16µM | ? | i | ? | ? | nt
Cc1ccccc1CSc1nnc(-c2ccncc2)n1C | i | i | i | i | i | i
O=C(COc1ccccc1/C=C1\SC(=S)NC1=O)Nc1ccc(F)cc1 | ? | 1.5µM | i | 10µM | ? | i
CCOc1ccc(/C=N/N2C(=O)C(CC(=O)Nc3ccc(F)cc3F)SC2=NC)cc1OC (centres undefined) | ? | ? | i | ? | ? | i
N#Cc1ccc(NC(=O)COC(=O)c2cccnc2Cl)cc1 | i | i | i | i | i | i
NC(=O)C[C@H](NC(=O)c1ccc(Cl)cc1)C(=O)OCc1ccccc1 | i | i | i | ? | i | i
CCOC(=O)c1c(NC(=O)C2C3C=CC(C3)C2C(=O)O)sc2c1CCC(CC)C2 (centres undefined) | 16µM | ? | i | ? | i | ?
CC[N+](C)(CC)CCC(c1ccccc1)C1CCCCC1 (centres undefined) | 8.2µM | i | i | ? | i | i
CN(C)S(=O)(=O)c1cccc(NC(=O)c2cccc(S(=O)(=O)N3CCCCC3)c2)c1 | ? | i | i | ? | i | i
COc1ccc(NC(=O)COC(=O)c2ccc3ccccc3n2)c(OC)c1 | i | i | i | i | i | ?
CC(C)NS(=O)(=O)c1ccc(CCC(=O)Nc2cc(Cl)ccc2Oc2ccccc2)cc1 | 23.1µM | i | i | 23.1µM | i | ?
CN1CCN(C2CCN(c3ccc(Nc4nnc(Cl)c(Nc5ccccc5S(C)(=O)=O)n4)c(OC(CF)CF)c3)CC2)CC1 | ? | i | i | ? | ? | i
SMILES | DT40 TDP1 CPT | MCF10A rerep | IL-1B inflam inh | TDP1 cell noCPT | SW480 rereplic | BCR signal inh
C(#Cc1ccccc1)CN1CCCCC1 | i | i | i | i | i | i
COC(=O)c1ccc2c(c1)C(NC(C)=O)CCc1cc(OC)c(OC)c(OC)c1-2 (centres undefined) | 0.018µM | 0.12µM | -73 | 0.021µM | 0.092µM | nt
CNC(=O)[C@H](C)[C@@H]1C[C@@]1(C)[C@@H](NC(=O)OCc1ccccc1)c1ccccc1 | ? | i | i | i | ? | i
O=C(CSCSCC(=O)Nc1ccc2c(c1)OCO2)Nc1ccc2c(c1)OCO2 | 15µM | i | i | ? | i | i
COc1ccccc1NC(=O)C(C)OC(=O)CCCOc1ccccc1 (centres undefined) | i | i | i | i | i | i
CCN(CC(=O)Nc1ccccc1C(F)(F)F)C(=O)c1ccc(NC(=O)c2cccs2)cc1 | 15µM | nt | i | 21µM | nt | nt
COCc1c(C(=O)OCc2nc3ccsc3c(=O)[nH]2)oc2ccccc12 | i | i | i | i | i | i
O=C(c1ccc(N2CCN(C3CC(=O)N(Cc4cccs4)C3=O)CC2)cc1)c1cccnc1 (centres undefined) | 16µM | i | i | ? | i | ?
CC(=O)N1c2ccc(S(=O)(=O)N3CCCC3C(=O)NCc3ccc(Cl)cc3)cc2CC1C (centres undefined) | 21µM | i | i | ? | i | ?
O=C(c1ccccc1-c1nc(-c2ccc(F)cc2)no1)N1CCCC1 | ? | i | i | 23.1µM | i | ?
O=C(O)c1cc(O)c2c(c1)[C@H]([C@H]1c3cc(C(=O)O)cc(O)c3C(=O)c3c(O[C@@H]4OC(CO)C(O)C(O)C4O)cccc31)c1cccc(O[C@@H]3OC(CO)C(O)C(O)C3O)c1C2=O (some centres undefined) | nt | i | nt | nt | i | nt
O=C(NCC(c1cccs1)N1CCOCC1)c1cc(-c2ccc(F)cc2)nc2ccccc12 (centres undefined) | ? | i | i | 16µM | i | ?
Cc1ccc(-c2onc3ccc(C=O)cc23)cc1 | 16µM | ? | i | 18µM | ? | i
CCS(=O)(=O)c1ncc(N(Cc2cccc(F)c2)Cc2ccco2)c(C(=O)Nc2ccccc2Cl)n1 | ? | nt | nt | 6.5µM | nt | nt
CCOC(=O)C1=CC[C@@H](c2cc(OC)c(OC)c(OC)c2)N(S(=O)(=O)c2ccc(C)cc2)[C@H]1C(=O)OCC | 26µM | i | i | ? | i | i
COc1ccc(-c2nc3ccccn3c2NCc2ccc3c(c2)OCO3)cc1 | i | ? | i | ? | i[9.22 µM] | ?
O=C(N1CCN(Cc2ccc3c(c2)OCO3)CC1)C12CC3CC(CC(C3)C1)C2 | ? | i | -84.5 | ? | i | i
Cc1ccccc1C(=O)N1c2ccccc2OCC1C(C)(C)C (centres undefined) | ? | i | i | 21µM | i | i
CCCC(=O)O[C@]1(C(=O)CCl)[C@H](C)C[C@@H]2[C@H]3CCC4=CC(=O)C=C[C@]4(C)[C@@]3(F)C(=O)C[C@@]21C | nt | i | nt | nt | i | nt
O=C(CCCNS(=O)(=O)c1cccc2nsnc12)NCCc1ccccc1 | i | i | i | ? | i | i
COc1ccc(CN2CCNC(=O)C2CC(=O)NCCCC2CCCC2)c(F)c1 (centres undefined) | ? | i | i | ? | i | i
